# Test results published in PubChem BioAssay (NCATS).
# Inconclusive results are not listed. Where a call stands in place of a potency, no number is given. Activity calls are given as the source filed them. Unless noted, calls come from the whole dose curve.
# Assays:
# [1] = qHTS for Inhibitors of the Functional Ribonucleoprotein Complex (vRNP) of Lassa (LASV) Arenavirus: LASV Primary Screen - GLuc reporter signal (AID 1347082; calls by dose curve; tested in HEK293 reporter line; note: nearly all actives have a fitted effect of over 60% in size)
# [2] = qHTS for Inhibitors of the Functional Ribonucleoprotein Complex (vRNP) of Lassa (LASV) Arenavirus: Viability assay - alamar blue signal for LASV Primary Screen (AID 1347083; calls by dose curve; tested in HEK293 reporter line; note: nearly all actives have a fitted effect of over 80% in size)
# [3] = qHTS for Inhibitors of the Functional Ribonucleoprotein Complex (vRNP) of Lymphocytic Choriomeningitis Arenaviruses (LCMV): Viability assay - alamar blue signal for LCMV Primary Screen (AID 1347085; calls by dose curve; tested in HEK293 reporter line; note: nearly all actives have a fitted effect of over 80% in size)
# [4] = target: Nucleoprotein (Lymphocytic choriomeningitis virus (strain Armstrong)) (UniProt P09992); assay: qHTS for Inhibitors of the Functional Ribonucleoprotein Complex (vRNP) of Lymphocytic Choriomeningitis Arenaviruses (LCMV): LCMV Primary Screen - GLuc reporter signal (AID 1347086); note: nearly all actives have a fitted effect of over 70% in size
# [5] = qHTS for inhibitors of Rabies Virus screened against the NCATS CANVASS Library (AID 1347402)
# [6] = Primary qHTS for inhibitors of SARS-S pseudo-typed particle cell entry (AID 1479145); note: nearly all actives have a fitted effect of over 45% in size
# [7] = Primary qHTS for Huh7 cytotoxicity: counterscreen for inhibitors of MERS-S pseudotyped particle cell entry (AID 1479147); conditions: outcome: dose series up to 57.1 µM unless noted
# [8] = Primary qHTS for inhibitors of MERS-S pseudo-typed particle cell entry (AID 1479149); note: nearly all actives have a fitted effect of over 60% in size
# [9] = Primary qHTS for Vero E6 cytotoxicity: counterscreen for inhibitors of SARS-S pseudo-typed particle cell entry (AID 1479150); conditions: outcome: dose series up to 57.1 µM unless noted
# [10] = Confirmatory qHTS to identify inhibitors of SARS-CoV-2 cell entry (AID 1645844); note: potency is the fitted concentration of half-maximal effect; nearly all actives have a fitted effect of over 45% in size
# Summary of the method: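 Luminescence entry read-out after 48 h: spike-pseudotyped MLV particles (Wuhan-Hu-1, 19-aa C-terminal truncation) added to compound-pretreated (1 h) HEK293-ACE2 cells; Data were normalised to bald PP and spike PP wells.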
# [11] = Cytotoxicity counterscreen for inhibitors of SARS-CoV-2 cell entry (AID 1645845); note: nearly all actives have a fitted effect of over 50% in size
# Summary of the method: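 ATP-content luminescence (ATPLite 1step, 15 min RT) read after 48 h compound exposure of Expi293F cells stably expressing human ACE2; normalized to cells-only wells and media-only wells.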
# [12] = Primary qHTS to identify inhibitors of SARS-CoV-2 cell entry (AID 1645846); conditions: activity change, negative = inhibition: at 57.1 µM (top of the series) unless noted; note: nearly all actives have a fitted effect of over 45% in size
# Summary of the method: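 Entry measured by luciferase signal 48 h after adding SARS-CoV-2-S pseudotyped MLV particles to HEK293-ACE2 cells preincubated 1 h with compounds. Normalisation: bald particles and spike particles.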
# [13] = VSVG counterscreen qHTS to identify inhibitors of SARS-CoV-2 cell entry (AID 1645847); note: potency is the fitted concentration of half-maximal effect; nearly all actives have a fitted effect of over 65% in size
# Summary of the method: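 Luminescence read after 48 h infection at 37 C with VSV-G-pseudotyped MLV particles, following 1 h compound exposure of Expi293F cells stably expressing human ACE2; scaled between bald particle and VSV-G particle wells.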
# [14] = test system: Zika virus NS2B-NS3 protease; assay: Primary screen GU AMC qHTS for Zika virus inhibitors (AID 1347154; active = well fitted curve in the direction sought with a large enough effect; an effect the other way counts as inactive or inconclusive; note: nearly all actives have a fitted effect of over 70% in size)
# Summary of the method: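 Fluorogenic AMC-substrate cleavage by noncovalent NS2B-NS3 protease complex (25 nM, pH 8.0 Tris buffer with Tween 20) followed for 15 minutes at room temperature (~20% conversion). Percent inhibition from ex340/em450 signal change, fitted by 4-parameter Hill equation.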
# [15] = Primary qHTS for small molecule stabilizers of the endoplasmic reticulum resident proteome: Secreted ER Calcium Modulated Protein (SERCaMP) assay (AID 1508630; active = well fitted curve in the direction sought with a large enough effect; an effect the other way counts as inactive or inconclusive)
# Summary of the method: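 The SH-SY5Y reporter protocol was run at 3 concentrations up to 38.3 uM (primary) or 11 concentrations (follow-up): 16 h compound, 100 nM thapsigargin for 4 h, then extracellular luciferase luminescence.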
# Sequence of Nucleoprotein (Lymphocytic choriomeningitis virus (strain Armstrong)) (P09992 whole entry, looked up): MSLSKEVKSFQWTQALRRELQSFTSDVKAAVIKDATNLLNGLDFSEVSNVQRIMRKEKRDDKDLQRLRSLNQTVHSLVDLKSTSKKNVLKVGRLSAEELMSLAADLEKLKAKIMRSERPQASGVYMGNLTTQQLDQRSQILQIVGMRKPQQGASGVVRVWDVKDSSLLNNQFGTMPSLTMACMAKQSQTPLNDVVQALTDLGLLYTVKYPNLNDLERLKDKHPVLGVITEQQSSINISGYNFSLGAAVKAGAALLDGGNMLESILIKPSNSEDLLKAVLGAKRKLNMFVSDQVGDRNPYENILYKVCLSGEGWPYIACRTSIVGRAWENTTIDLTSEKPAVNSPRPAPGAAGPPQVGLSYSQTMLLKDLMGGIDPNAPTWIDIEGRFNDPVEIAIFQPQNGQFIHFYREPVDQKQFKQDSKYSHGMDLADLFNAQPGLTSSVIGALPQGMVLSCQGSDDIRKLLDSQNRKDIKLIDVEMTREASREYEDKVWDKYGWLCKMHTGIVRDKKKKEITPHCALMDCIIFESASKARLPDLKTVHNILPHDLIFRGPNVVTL
compound,measurement,setting,value
CCCCCCOC(=O)CCCCC,Potency,[1],inactive
same,Potency,[2],inactive
same,Potency,[3],inactive
same,Potency,[4],inactive
CC1=CCC(C(C)C)C=C1 (stereo unspecified),Potency,[1],inactive
same,Potency,[2],inactive
same,Potency,[3],inactive
same,Potency,[4],inactive
C/C(=C/C=C/[C@@H](C)C(=O)O)[C@H]1CN[C@H](C(=O)O)[C@H]1CC(=O)O,Potency,[1],inactive
same,Potency,[2],inactive
same,Potency,[3],inactive
same,Potency,[4],inactive
O=c1cc(-c2ccc(O)c(O)c2)oc2cc(O[C@@H]3O[C@H](CO)[C@@H](O)[C@H](O)[C@H]3O)cc(O)c12,Potency,[1],inactive
same,Potency,[2],inactive
same,Potency,[3],inactive
same,Potency,[4],inactive
same,outcome,[5],inactive
CO[C@H]1C(=O)[C@]2(C)[C@@H](OC)C[C@H]3OC[C@@]3(OC(C)=O)[C@H]2[C@H](OC(=O)c2ccccc2)[C@]2(O)C[C@H](OC(=O)[C@H](O)[C@@H](NC(=O)OC(C)(C)C)c3ccccc3)C(C)=C1C2(C)C,Potency,[1],inactive
same,Potency,[2],inactive
same,Potency,[3],inactive
same,Potency,[4],inactive
same,Potency,[6],inactive
same,outcome,[7],inactive
same,Potency,[8],inactive
same,outcome,[9],inactive
same,Potency,[10],48.2 nM (active)
same,Potency,[11],inactive
same,"activity change, negative = inhibition",[12],-81.7%
same,Potency,[13],136 nM (active)
O=c1cc(-c2ccccc2)oc2cc(O)c(O)c(O)c12,Potency,[1],inactive
same,Potency,[2],inactive
same,Potency,[3],inactive
same,Potency,[4],inactive
same,outcome,[5],inactive
same,Potency,[11],inactive
CN1CCCCC1c1cccnc1 (stereo unspecified),Potency,[1],inactive
same,Potency,[2],inactive
same,Potency,[3],inactive
same,Potency,[4],inactive
same,Potency,[14],inactive
same,Potency,[15],inactive
O=C(O)Cc1c[nH]c2ccccc12,Potency,[1],inactive
same,Potency,[2],inactive
same,Potency,[3],inactive
same,Potency,[4],inactive
same,outcome,[5],inactive
